Legend:
Assay in all cases: log2 ratio of Biotin-Ahx-Ub-VS probe labelling (fragment/DMSO); higher = less target engagement (more negative = stronger competition), active = hit call of the paper (q ≤ 0.05, log2 ratio ≤ -1)
Settings in all cases: compound concentration: 200 uM; treatment time: 3 h
USP42 = molecular target: T1, USP42 (UniProt Q9H9J4)
T1 sequence (whole entry): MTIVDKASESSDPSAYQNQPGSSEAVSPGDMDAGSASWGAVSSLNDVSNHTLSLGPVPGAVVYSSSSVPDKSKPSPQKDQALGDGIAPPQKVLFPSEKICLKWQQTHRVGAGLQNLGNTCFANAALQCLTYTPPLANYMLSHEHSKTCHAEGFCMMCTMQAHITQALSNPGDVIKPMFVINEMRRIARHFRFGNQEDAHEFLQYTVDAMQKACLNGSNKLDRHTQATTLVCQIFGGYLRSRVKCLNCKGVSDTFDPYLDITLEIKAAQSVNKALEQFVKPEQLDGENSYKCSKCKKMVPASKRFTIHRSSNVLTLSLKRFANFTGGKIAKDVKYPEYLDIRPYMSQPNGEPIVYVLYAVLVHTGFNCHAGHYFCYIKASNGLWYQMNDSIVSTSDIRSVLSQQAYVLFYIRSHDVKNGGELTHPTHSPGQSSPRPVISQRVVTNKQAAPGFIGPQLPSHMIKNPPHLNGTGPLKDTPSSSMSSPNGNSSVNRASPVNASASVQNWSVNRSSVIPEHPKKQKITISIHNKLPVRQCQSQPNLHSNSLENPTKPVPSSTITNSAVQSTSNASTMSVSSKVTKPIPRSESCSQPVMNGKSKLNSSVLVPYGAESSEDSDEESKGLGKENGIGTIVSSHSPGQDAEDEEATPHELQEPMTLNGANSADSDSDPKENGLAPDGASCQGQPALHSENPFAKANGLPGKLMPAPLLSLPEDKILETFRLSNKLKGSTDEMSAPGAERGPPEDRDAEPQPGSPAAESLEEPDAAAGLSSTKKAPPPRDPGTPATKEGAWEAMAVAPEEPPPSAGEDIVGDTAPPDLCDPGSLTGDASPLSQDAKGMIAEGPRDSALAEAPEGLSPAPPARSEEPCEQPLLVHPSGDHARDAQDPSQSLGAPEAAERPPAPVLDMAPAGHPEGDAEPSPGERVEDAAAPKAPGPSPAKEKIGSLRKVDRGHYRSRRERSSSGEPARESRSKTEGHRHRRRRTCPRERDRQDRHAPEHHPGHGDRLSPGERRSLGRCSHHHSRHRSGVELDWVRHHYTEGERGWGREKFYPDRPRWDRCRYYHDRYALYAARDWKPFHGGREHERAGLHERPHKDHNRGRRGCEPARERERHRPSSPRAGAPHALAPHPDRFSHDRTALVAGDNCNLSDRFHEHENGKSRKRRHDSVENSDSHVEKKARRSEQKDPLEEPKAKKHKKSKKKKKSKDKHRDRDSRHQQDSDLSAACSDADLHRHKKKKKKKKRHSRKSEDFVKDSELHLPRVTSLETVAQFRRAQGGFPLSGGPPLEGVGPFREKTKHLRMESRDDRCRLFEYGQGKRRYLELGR
Procedure, shortened: (§1)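 HEK293T lysate, 495 µg per sample in Tris/CHAPS/IGEPAL buffer with protease inhibitors, was treated in triplicate with fragment at 200 µM or vehicle for 3 h and then with Biotin-Ahx-Ub-VS at 0.5 µM final for 1 h. Labelled DUBs were NeutrAvidin-enriched, digested with LysC and trypsin, and run by diaPASEF LC-MS/MS. Spectronaut label-free quantities were global-median-normalised, and values are average log2 fragment/vehicle ratios by unpaired t-test on proteins with ≥2 unique peptides.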

USP46 = USP46 (UniProt P62068)
Procedure, shortened: as §1

USP47 = molecular target: T2, USP47 (UniProt Q96K76)
T2 sequence (whole entry): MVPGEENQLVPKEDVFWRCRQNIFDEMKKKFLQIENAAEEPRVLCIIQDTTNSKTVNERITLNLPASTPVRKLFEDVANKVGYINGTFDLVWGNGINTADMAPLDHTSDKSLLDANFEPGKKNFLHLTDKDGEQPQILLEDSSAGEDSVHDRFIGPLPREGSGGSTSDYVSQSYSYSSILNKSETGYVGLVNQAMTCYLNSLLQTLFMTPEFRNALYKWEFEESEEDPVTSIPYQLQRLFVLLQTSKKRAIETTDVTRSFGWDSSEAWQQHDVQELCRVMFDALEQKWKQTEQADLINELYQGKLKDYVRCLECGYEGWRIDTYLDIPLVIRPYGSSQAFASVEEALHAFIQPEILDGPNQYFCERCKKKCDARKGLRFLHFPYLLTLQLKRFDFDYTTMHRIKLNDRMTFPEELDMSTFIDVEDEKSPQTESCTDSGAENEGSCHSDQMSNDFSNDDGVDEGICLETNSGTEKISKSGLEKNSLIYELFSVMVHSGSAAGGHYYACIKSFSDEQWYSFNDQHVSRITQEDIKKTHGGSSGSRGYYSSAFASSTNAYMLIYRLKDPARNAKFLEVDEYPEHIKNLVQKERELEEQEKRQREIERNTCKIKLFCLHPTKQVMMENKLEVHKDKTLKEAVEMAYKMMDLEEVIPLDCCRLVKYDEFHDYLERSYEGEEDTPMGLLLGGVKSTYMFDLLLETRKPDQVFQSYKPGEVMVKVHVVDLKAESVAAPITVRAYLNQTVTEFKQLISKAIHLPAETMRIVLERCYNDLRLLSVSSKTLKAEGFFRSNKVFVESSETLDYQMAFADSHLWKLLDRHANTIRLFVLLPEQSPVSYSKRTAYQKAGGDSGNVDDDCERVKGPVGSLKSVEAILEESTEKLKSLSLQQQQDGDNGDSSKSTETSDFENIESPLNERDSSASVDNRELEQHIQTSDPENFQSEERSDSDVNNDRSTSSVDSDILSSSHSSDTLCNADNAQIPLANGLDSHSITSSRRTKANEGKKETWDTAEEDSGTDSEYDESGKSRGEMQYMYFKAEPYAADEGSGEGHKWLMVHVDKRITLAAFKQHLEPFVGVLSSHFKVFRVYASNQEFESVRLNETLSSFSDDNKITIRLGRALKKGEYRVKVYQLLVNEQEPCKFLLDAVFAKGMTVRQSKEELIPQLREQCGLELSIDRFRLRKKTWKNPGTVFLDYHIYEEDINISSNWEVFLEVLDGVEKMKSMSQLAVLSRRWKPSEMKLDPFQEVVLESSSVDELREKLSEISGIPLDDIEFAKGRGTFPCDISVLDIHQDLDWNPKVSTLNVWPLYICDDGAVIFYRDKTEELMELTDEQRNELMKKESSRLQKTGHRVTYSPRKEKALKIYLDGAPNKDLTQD
Procedure, shortened: as §1

USP48 = molecular target: T3, USP48 (UniProt Q86UV5)
T3 sequence (whole entry): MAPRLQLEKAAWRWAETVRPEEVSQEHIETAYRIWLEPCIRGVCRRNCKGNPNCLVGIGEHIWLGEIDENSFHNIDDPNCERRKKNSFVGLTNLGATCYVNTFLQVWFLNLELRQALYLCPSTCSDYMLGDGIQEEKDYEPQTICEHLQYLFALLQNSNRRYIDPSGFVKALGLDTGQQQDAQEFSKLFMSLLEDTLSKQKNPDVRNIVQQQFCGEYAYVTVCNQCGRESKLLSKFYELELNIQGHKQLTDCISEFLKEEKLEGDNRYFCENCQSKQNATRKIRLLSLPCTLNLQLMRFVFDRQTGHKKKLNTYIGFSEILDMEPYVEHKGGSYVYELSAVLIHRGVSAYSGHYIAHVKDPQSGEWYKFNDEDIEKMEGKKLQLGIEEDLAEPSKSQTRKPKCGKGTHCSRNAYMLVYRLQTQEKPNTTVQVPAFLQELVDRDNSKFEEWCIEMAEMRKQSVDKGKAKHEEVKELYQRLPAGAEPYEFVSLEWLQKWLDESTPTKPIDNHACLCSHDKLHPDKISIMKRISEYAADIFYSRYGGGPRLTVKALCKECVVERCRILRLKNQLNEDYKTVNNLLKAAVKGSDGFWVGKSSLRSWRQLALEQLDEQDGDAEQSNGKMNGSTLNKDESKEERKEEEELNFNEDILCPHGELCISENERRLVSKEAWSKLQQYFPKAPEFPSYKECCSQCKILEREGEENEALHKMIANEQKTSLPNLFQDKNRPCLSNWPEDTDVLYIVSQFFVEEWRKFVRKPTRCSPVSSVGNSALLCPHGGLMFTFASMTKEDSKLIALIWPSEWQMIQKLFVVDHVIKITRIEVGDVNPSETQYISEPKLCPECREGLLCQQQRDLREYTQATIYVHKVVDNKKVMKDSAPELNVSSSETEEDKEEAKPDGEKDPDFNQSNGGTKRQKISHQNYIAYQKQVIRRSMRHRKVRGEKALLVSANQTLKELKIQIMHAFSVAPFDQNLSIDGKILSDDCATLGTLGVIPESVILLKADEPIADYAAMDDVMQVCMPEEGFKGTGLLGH
Procedure, shortened: as §1

USP5 = molecular target: T4, USP5 (UniProt P45974)
T4 sequence (whole entry): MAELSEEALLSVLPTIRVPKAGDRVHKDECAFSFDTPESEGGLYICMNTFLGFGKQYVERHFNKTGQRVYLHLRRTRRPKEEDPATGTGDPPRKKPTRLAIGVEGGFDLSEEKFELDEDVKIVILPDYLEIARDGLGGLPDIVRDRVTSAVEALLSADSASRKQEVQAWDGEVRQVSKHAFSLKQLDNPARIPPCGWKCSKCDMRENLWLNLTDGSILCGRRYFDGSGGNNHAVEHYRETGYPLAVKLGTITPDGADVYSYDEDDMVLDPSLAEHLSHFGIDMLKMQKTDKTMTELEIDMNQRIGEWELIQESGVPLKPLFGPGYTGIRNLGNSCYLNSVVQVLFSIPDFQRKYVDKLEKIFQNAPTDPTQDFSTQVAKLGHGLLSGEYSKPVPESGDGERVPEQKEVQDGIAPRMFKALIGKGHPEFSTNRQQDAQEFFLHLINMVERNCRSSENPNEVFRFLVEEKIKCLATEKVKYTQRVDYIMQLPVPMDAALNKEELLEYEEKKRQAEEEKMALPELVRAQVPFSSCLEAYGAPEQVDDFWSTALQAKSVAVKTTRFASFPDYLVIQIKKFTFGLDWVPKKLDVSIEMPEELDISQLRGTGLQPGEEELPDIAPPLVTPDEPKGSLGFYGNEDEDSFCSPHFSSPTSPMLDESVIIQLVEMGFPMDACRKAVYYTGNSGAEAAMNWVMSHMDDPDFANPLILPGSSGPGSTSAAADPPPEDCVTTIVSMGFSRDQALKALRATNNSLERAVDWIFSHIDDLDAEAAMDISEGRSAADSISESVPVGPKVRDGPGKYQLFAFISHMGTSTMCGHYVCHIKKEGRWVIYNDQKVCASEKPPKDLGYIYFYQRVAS
Procedure, shortened: as §1

USP54 = USP54 (UniProt Q70EL1)
Procedure, shortened: as §1

USP7 = USP7 (UniProt Q93009)
Procedure, shortened: as §1

USP8 = molecular target: T5, USP8 (UniProt P40818)
T5 sequence (whole entry): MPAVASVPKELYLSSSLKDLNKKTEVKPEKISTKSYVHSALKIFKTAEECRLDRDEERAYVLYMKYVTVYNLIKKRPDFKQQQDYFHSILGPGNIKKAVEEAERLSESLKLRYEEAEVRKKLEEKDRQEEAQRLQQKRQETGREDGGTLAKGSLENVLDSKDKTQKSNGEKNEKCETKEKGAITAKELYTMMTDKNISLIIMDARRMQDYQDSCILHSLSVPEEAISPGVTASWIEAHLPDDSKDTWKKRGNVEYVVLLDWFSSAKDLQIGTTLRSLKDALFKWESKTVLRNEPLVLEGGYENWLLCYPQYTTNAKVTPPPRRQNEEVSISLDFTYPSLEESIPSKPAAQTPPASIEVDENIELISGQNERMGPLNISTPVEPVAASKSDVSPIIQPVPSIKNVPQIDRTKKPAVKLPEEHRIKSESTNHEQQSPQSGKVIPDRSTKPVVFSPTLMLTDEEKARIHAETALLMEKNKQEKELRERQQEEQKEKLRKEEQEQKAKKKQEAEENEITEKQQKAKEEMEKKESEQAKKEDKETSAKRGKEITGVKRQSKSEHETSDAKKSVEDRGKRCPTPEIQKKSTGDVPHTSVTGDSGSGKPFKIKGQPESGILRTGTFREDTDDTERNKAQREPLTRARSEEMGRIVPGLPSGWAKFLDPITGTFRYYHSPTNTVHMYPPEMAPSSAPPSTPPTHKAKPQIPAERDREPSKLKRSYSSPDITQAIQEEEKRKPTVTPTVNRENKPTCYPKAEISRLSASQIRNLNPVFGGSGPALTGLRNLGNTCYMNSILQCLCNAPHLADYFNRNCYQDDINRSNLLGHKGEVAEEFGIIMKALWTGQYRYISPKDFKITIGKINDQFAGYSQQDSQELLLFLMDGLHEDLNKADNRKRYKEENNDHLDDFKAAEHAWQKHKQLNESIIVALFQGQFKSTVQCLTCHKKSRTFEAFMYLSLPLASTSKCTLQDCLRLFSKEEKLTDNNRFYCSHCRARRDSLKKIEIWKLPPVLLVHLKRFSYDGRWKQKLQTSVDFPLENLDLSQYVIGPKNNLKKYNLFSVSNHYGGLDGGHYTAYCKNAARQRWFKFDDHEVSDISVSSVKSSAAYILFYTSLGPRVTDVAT
Procedure, shortened: as §1

USP9X = USP9X (UniProt Q93008)
Procedure, shortened: as §1

UniProt O00487 = molecular target: UniProt O00487
Procedure, shortened: as §1

Measured: log2 ratio of Biotin-Ahx-Ub-VS probe labelling

USP54, sequence (Q70EL1 whole entry): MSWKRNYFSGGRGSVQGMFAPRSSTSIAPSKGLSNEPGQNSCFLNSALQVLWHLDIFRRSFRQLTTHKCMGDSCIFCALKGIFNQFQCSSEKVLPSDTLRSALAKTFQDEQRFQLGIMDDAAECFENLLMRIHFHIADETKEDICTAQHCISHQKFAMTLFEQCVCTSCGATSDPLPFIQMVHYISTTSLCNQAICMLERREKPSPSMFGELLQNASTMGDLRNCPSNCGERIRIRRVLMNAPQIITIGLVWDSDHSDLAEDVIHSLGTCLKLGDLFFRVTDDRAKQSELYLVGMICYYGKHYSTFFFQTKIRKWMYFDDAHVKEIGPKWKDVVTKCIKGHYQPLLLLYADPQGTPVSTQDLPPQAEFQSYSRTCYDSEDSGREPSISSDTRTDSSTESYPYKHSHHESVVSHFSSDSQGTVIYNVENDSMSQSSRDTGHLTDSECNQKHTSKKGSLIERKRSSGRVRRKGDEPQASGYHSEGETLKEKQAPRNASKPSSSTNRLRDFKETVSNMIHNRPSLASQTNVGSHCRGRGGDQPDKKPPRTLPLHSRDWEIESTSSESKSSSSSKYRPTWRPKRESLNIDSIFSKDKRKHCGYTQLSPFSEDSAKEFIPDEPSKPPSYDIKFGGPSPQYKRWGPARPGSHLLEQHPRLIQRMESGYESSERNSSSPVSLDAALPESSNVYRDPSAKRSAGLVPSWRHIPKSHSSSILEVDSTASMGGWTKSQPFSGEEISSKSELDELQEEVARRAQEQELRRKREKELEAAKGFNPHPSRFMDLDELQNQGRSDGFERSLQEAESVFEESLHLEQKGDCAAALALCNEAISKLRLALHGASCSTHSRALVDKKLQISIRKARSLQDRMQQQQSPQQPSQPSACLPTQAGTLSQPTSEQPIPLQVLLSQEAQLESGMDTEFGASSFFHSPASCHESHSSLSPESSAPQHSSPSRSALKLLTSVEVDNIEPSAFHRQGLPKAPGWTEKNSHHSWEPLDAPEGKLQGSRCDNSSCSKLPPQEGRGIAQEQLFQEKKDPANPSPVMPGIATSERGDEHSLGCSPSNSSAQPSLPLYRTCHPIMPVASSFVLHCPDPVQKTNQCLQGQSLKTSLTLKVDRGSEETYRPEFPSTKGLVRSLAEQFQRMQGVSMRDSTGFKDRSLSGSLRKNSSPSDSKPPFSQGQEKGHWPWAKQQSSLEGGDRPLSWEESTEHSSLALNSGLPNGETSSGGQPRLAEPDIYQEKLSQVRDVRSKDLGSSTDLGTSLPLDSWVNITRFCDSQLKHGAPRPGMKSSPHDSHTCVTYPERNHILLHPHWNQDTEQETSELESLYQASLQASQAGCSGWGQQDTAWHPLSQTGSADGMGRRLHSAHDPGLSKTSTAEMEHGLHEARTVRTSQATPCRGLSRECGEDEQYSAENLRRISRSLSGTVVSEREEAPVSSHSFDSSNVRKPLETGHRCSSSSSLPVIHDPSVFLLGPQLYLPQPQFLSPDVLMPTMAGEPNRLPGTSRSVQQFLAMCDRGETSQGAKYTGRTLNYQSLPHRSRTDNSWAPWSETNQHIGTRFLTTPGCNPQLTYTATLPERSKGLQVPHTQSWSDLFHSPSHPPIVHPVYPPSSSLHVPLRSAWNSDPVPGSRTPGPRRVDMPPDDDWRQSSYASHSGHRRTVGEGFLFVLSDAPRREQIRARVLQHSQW
UniProt O00487, sequence (O00487 whole entry): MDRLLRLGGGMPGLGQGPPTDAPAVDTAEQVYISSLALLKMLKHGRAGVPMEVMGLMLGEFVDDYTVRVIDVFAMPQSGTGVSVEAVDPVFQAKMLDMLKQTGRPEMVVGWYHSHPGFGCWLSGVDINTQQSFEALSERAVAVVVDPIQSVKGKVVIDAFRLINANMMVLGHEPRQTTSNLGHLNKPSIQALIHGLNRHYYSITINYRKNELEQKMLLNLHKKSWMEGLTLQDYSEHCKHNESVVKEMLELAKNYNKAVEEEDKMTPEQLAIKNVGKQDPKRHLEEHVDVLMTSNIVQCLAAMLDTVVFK
USP46, sequence (P62068 whole entry): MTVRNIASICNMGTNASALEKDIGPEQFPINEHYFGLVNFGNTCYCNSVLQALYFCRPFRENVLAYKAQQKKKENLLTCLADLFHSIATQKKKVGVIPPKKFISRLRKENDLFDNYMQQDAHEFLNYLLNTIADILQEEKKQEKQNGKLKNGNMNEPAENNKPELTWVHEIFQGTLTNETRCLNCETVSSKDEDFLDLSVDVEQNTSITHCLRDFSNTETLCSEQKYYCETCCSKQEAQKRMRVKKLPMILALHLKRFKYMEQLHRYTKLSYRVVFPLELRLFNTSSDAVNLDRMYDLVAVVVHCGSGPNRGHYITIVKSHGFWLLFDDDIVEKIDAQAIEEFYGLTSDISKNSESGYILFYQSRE
USP9X, sequence (Q93008 whole entry): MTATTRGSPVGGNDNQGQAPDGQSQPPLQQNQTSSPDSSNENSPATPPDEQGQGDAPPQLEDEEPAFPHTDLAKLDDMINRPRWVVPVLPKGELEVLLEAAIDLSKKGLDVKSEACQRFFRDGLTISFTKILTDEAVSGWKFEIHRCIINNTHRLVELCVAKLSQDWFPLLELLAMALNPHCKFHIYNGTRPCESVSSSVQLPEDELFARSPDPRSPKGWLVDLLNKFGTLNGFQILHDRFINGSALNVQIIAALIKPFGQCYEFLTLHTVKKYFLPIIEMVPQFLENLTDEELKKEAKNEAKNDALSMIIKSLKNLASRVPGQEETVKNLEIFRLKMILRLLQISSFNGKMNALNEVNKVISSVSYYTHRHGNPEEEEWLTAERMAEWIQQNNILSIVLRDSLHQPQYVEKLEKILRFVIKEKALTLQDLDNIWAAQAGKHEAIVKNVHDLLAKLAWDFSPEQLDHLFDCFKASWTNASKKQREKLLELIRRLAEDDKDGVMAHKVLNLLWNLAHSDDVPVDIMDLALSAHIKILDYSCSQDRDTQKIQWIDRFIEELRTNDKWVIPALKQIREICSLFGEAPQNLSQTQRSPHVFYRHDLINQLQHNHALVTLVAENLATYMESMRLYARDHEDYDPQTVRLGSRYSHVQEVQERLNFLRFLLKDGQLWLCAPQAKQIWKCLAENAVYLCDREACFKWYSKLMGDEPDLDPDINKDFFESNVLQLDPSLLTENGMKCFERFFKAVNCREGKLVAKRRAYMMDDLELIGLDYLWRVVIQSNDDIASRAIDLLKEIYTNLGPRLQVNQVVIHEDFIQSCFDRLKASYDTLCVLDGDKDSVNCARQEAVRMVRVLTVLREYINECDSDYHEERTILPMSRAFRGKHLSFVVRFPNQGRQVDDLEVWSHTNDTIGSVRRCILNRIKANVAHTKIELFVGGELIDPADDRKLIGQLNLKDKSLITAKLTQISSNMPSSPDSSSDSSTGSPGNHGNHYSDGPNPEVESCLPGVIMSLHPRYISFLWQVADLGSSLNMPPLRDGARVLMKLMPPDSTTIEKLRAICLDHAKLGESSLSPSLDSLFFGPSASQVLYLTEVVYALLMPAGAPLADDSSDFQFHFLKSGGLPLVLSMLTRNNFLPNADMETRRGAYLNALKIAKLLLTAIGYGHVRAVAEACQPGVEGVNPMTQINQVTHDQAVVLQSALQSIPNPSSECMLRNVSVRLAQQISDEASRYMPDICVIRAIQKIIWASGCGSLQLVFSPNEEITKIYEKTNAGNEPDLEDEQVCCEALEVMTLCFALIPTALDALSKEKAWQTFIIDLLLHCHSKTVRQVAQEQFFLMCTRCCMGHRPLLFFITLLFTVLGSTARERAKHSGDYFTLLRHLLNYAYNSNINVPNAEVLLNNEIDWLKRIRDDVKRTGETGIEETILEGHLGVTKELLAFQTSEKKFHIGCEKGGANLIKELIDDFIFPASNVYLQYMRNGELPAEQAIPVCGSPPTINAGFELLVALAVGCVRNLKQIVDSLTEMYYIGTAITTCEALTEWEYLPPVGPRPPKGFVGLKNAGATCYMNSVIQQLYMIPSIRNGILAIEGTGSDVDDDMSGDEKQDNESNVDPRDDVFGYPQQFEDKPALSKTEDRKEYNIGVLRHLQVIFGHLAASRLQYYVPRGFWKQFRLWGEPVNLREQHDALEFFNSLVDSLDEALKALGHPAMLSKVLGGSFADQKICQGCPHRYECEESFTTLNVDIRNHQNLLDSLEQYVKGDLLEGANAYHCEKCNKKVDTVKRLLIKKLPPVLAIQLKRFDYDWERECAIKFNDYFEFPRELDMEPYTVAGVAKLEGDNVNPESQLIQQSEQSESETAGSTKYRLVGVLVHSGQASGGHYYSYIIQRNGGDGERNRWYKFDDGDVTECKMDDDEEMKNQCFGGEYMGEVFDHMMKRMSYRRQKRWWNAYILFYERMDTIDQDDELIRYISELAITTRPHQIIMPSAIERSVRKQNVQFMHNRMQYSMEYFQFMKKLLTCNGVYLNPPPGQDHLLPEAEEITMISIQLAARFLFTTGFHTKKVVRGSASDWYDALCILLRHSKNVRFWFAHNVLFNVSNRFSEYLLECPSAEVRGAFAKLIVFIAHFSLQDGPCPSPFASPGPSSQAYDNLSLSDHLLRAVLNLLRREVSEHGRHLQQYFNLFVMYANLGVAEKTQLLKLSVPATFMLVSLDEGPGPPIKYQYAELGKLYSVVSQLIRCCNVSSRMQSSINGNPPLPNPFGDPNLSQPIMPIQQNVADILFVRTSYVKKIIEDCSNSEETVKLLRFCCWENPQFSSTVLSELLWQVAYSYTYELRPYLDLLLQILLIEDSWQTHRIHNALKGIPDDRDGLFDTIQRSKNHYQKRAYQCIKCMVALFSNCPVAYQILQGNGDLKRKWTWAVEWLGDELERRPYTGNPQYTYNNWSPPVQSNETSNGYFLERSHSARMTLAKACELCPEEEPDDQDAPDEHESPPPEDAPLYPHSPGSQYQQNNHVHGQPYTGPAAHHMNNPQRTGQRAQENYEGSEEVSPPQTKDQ

Cl.Cn1nccc1C(NC(=O)CCl)c1ccccc1 (stereo not given)
active: USP47 -1.1
inactive: USP42 0.0316 | USP46 0.114 | USP48 -0.11 | USP5 0.239 | USP54 0.34 | USP7 -0.284 | USP8 -0.582 | USP9X -0.0773 | UniProt O00487 -0.0868

Reference: the supplement of paper PMC11732987, “Enantioselective OTUD7B fragment discovery through chemoproteomics screening and high-throughput optimisation” (Communications Chemistry, 2025)
